# Results reported in PubChem BioAssay (NCATS).
# Several values for one entry are separate records, joined by “and”; a condition that tells them apart may be missing. Equal entries are not always repeated. Inconclusive results are not listed. Entries that show only a call come without a potency. Activity calls are given as the source filed them. Calls follow the shape of the dose curve; as a rule, active = well fitted cell-killing curve with a large enough effect; inconclusive = small, poorly fitted or top-dose-only effect, or effect the other way; inactive = no such curve, though single readings can be large or run the other way.
# Assay: Viability qHTS for spleen associated tyrosine kinase inhibitor (SYKi) naive MV4-11 cells (AID 1963823); also: nearly all actives have a fitted effect of over 40% in size
# Settings: MV4-11 AML viability, CellTiter-Glo luminescence, 72 h; series mostly up to 45 µM
# Summary of the method: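 Viability of MV4-11 AML cells lacking prior SYK inhibitor exposure is scored by CellTiter-Glo luminescence following 72 hr compound incubation at 37 C, 5% CO2, seeded at 500 cells per well.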
# Potency is read from the fitted curve at half-maximal effect.
Compound,Potency,viability (% of control)
COc1cc(C[C@@H](C)N)c(OC)cc1C,inactive,–
COc1ccc2c3c1O[C@H]1[C@@H](O)C=C[C@H]4[C@@H](C2)N(C)CC[C@@]341,37.8 µM (active),–
Clc1cccc(N2CCNCC2)c1,inactive,–
COc1cc2c(cc1F)C(c1ccccc1Cl)=Nc1c(n[nH]c1C)N2,0.517 µM (active),–
NCC(O)c1ccc(O)cc1 (stereo not drawn),inactive,–
COc1ccc(OC)c(CC(C)N)c1 (stereo not drawn),inactive,–
CCC(OC(C)=O)C(CC(C)NC)(c1ccccc1)c1ccccc1 (stereo not drawn),43.7 µM (active),–
Oc1ccc(Cl)cc1Cc1ccccc1,24.6 µM (active),–
COc1ccccc1N1CCNCC1,inactive,–
Cc1nnc2n1-c1sc(CCc3ccc(CC(C)C)cc3)cc1C(c1ccccc1Cl)=NC2C (stereo not drawn),5.8 µM (active),–
C[C@@]12OC(=O)[C@]1([C@@H](O)[C@@H]1C=CCCC1)NC(=O)[C@@H]2CCCl,0.0209 µM (active),–
CCC1(c2ccccc2)C(=O)N(COC)C(=O)N(COC)C1=O,inactive,–
NCc1cccnc1,inactive,–
NP(N)(=O)NC(=O)c1ccc(F)cc1,inactive,–
CN1C(=O)NC(=O)C(C)(C2=CCCCC2)C1=O (stereo not drawn),inactive,–
NCC(CC(=O)O)c1ccc(Cl)cc1 (stereo not drawn),–,90.7% [at 0.588 µM] (inactive)
CCC(=O)OC1(c2ccccc2)CCN(C)CC1,inactive,–
ClC1=C(Cl)C2(Cl)C(CBr)CC1(Cl)C2(Cl)Cl (stereo not drawn),inactive,–
CCN(CC)CCOC(=O)C(C)(c1ccccc1)c1ccccc1,inactive,–
Nc1ccccc1,inactive,–

Compound,Potency,viability (% of control)
COc1ccc(Cc2nccc3cc(OC)c(OC)cc23)cc1OC,6.68 µM (active) and 2.35 µM (active),–
COC12C(COC(N)=O)C3=C(C(=O)C(C)=C(N)C3=O)N1CC1C2N1C (stereo not drawn),0.59 µM (active),–
COc1ccc(C(=O)N2CCCC2=O)cc1,inactive,–
Cc1ccc(N=CN(C)C=Nc2ccc(C)cc2C)c(C)c1,inactive,–
c1ccc2c(c1)Sc1ccccc1N2CC1CN2CCC1CC2 (stereo not drawn),26.6 µM (active),–
CC(C)=CC1C(C(=O)OCN2C(=O)C3=C(CCCC3)C2=O)C1(C)C (stereo not drawn),inactive,–
O=C1OC(c2ccc(O)c(S(=O)(=O)O)c2)(c2ccc(O)c(S(=O)(=O)O)c2)c2c(Br)c(Br)c(Br)c(Br)c21,inactive,–
C/C=C(\C)C(=O)N[C@@H](c1ccccc1)[C@@H](O)C(=O)O[C@H]1C[C@@]2(O)[C@@H](OC(=O)c3ccccc3)[C@@H]3[C@]4(OC(C)=O)CO[C@@H]4C[C@H](O)[C@@]3(C)C(=O)[C@H](OC(C)=O)C(=C1C)C2(C)C,0.0209 µM (active),–
C[C@]12CC[C@H]3[C@@H](CC[C@@]45O[C@@H]4C(O)=C(C#N)C[C@]35C)[C@@H]1CC[C@@H]2O,10.5 µM (active),–
C[C@]12CC[C@@H]3c4ccc(OC(=O)N(CCCl)CCCl)cc4CC[C@H]3[C@@H]1CC[C@@H]2O,inactive,–
CCN(C(C)=O)c1cccc(-c2ccnc3c(C#N)cnn23)c1,inactive,–
C/C(=C\c1csc(C)n1)[C@@H]1C[C@@H]2O[C@@H]2CCC[C@H](C)[C@H](O)[C@@H](C)C(=O)C(C)(C)[C@@H](O)CC(=O)O1,0.0052 µM (active),–
COc1ccc2c(c1OC)C(=O)O[C@H]2[C@@H]1c2cc3c(cc2CCN1C)OCO3,inactive,–
CN1[C@H]2CC(O)C[C@H]1[C@H]1O[C@H]12 (stereo partly drawn),inactive,–
CO[C@H]1CCC(O[C@H]2C[C@H]([C@]3(C)CC[C@]4(C[C@H](O)[C@@H](C)[C@@H]([C@@H](C)/C=C(\C)C(=O)[C@H](C)C[C@H](C)C(=O)O)O4)O3)O[C@]3(O[C@@H]([C@H]4O[C@@](O)(CO)[C@H](C)C[C@@H]4C)C[C@@H]3C)[C@@H]2C)O[C@@H]1C (stereo partly drawn),0.166 µM (active),–
O=C(NC(=O)c1c(F)cccc1F)Nc1cc(Cl)c(OC(F)(F)C(F)C(F)(F)F)cc1Cl (stereo not drawn),11.9 µM (active),–
O=C(Nc1ccncc1)C(=O)c1cn(Cc2ccc(Cl)cc2)c2ccccc12,0.132 µM (active),–
C/C1=C/C[C@@H](/C(C)=C/c2csc(C)n2)OC(=O)C[C@H](O)C(C)(C)C(=O)[C@H](C)[C@@H](O)[C@@H](C)CCC1,0.0332 µM (active),–
Clc1ccc(CCC(Cn2ccnc2)Sc2c(Cl)cccc2Cl)cc1 (stereo not drawn),18.6 µM (active),–

# Assay: Viability qHTS for spleen associated tyrosine kinase inhibitor (SYKi) drug resistant MV4-11 cells (AID 1963824); also: nearly all actives have a fitted effect of over 35% in size
# Settings: SYKi-resistant MV4-11 viability, CellTiter-Glo, 72 h; series mostly up to 45 µM
# Summary of the method: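 SYK inhibitor-resistant MV4-11 AML cells, 500 per well, added to predispensed compounds and incubated 72 hr at 37 C, 5% CO2. Viability measured by CellTiter-Glo luminescence after 10 min at room temperature.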
Compound,Potency,"viability, % of control"
COc1cc(C[C@@H](C)N)c(OC)cc1C,inactive,–
COc1ccc2c3c1O[C@H]1[C@@H](O)C=C[C@H]4[C@@H](C2)N(C)CC[C@@]341,30 µM (active),–
Clc1cccc(N2CCNCC2)c1,inactive,–
COc1cc2c(cc1F)C(c1ccccc1Cl)=Nc1c(n[nH]c1C)N2,1.48 µM (active),–
NCC(O)c1ccc(O)cc1 (stereo not drawn),inactive,–
COc1ccc(OC)c(CC(C)N)c1 (stereo not drawn),inactive,–
CCC(OC(C)=O)C(CC(C)NC)(c1ccccc1)c1ccccc1 (stereo not drawn),31 µM (active),–
Oc1ccc(Cl)cc1Cc1ccccc1,24.6 µM (active),–
COc1ccccc1N1CCNCC1,inactive,–
Cc1nnc2n1-c1sc(CCc3ccc(CC(C)C)cc3)cc1C(c1ccccc1Cl)=NC2C (stereo not drawn),4.11 µM (active),–
C[C@@]12OC(=O)[C@]1([C@@H](O)[C@@H]1C=CCCC1)NC(=O)[C@@H]2CCCl,0.0235 µM (active),–
CCC1(c2ccccc2)C(=O)N(COC)C(=O)N(COC)C1=O,inactive,–
NCc1cccnc1,inactive,–
NP(N)(=O)NC(=O)c1ccc(F)cc1,inactive,–
CN1C(=O)NC(=O)C(C)(C2=CCCCC2)C1=O (stereo not drawn),inactive,–
NCC(CC(=O)O)c1ccc(Cl)cc1 (stereo not drawn),–,103% [at 0.588 µM] (inactive)
CCC(=O)OC1(c2ccccc2)CCN(C)CC1,inactive,–
ClC1=C(Cl)C2(Cl)C(CBr)CC1(Cl)C2(Cl)Cl (stereo not drawn),inactive,–
CCN(CC)CCOC(=O)C(C)(c1ccccc1)c1ccccc1,inactive,–
Nc1ccccc1,inactive,–

Compound,Potency,"viability, % of control"
COc1ccc(Cc2nccc3cc(OC)c(OC)cc23)cc1OC,7.5 µM (active) and 2.95 µM (active),–
COC12C(COC(N)=O)C3=C(C(=O)C(C)=C(N)C3=O)N1CC1C2N1C (stereo not drawn),0.833 µM (active),–
COc1ccc(C(=O)N2CCCC2=O)cc1,inactive,–
Cc1ccc(N=CN(C)C=Nc2ccc(C)cc2C)c(C)c1,inactive,–
c1ccc2c(c1)Sc1ccccc1N2CC1CN2CCC1CC2 (stereo not drawn),26.6 µM (active),–
CC(C)=CC1C(C(=O)OCN2C(=O)C3=C(CCCC3)C2=O)C1(C)C (stereo not drawn),inactive,–
O=C1OC(c2ccc(O)c(S(=O)(=O)O)c2)(c2ccc(O)c(S(=O)(=O)O)c2)c2c(Br)c(Br)c(Br)c(Br)c21,inactive,–
C/C=C(\C)C(=O)N[C@@H](c1ccccc1)[C@@H](O)C(=O)O[C@H]1C[C@@]2(O)[C@@H](OC(=O)c3ccccc3)[C@@H]3[C@]4(OC(C)=O)CO[C@@H]4C[C@H](O)[C@@]3(C)C(=O)[C@H](OC(C)=O)C(=C1C)C2(C)C,0.0235 µM (active),–
C[C@]12CC[C@H]3[C@@H](CC[C@@]45O[C@@H]4C(O)=C(C#N)C[C@]35C)[C@@H]1CC[C@@H]2O,6.61 µM (active),–
C[C@]12CC[C@@H]3c4ccc(OC(=O)N(CCCl)CCCl)cc4CC[C@H]3[C@@H]1CC[C@@H]2O,inactive,–
CCN(C(C)=O)c1cccc(-c2ccnc3c(C#N)cnn23)c1,inactive,–
C/C(=C\c1csc(C)n1)[C@@H]1C[C@@H]2O[C@@H]2CCC[C@H](C)[C@H](O)[C@@H](C)C(=O)C(C)(C)[C@@H](O)CC(=O)O1,0.0058 µM (active),–
COc1ccc2c(c1OC)C(=O)O[C@H]2[C@@H]1c2cc3c(cc2CCN1C)OCO3,inactive,–
CN1[C@H]2CC(O)C[C@H]1[C@H]1O[C@H]12 (stereo partly drawn),inactive,–
CO[C@H]1CCC(O[C@H]2C[C@H]([C@]3(C)CC[C@]4(C[C@H](O)[C@@H](C)[C@@H]([C@@H](C)/C=C(\C)C(=O)[C@H](C)C[C@H](C)C(=O)O)O4)O3)O[C@]3(O[C@@H]([C@H]4O[C@@](O)(CO)[C@H](C)C[C@@H]4C)C[C@@H]3C)[C@@H]2C)O[C@@H]1C (stereo partly drawn),0.209 µM (active),–
O=C(NC(=O)c1c(F)cccc1F)Nc1cc(Cl)c(OC(F)(F)C(F)C(F)(F)F)cc1Cl (stereo not drawn),16.8 µM (active),–
O=C(Nc1ccncc1)C(=O)c1cn(Cc2ccc(Cl)cc2)c2ccccc12,0.166 µM (active),–
C/C1=C/C[C@@H](/C(C)=C/c2csc(C)n2)OC(=O)C[C@H](O)C(C)(C)C(=O)[C@H](C)[C@@H](O)[C@@H](C)CCC1,0.0332 µM (active),–
Clc1ccc(CCC(Cn2ccnc2)Sc2c(Cl)cccc2Cl)cc1 (stereo not drawn),11.9 µM (active) and 18.6 µM (active),–
